Source: PubChem BioAssay
CYP2C9 activ – CYP2C9 (human) activation. P11712. recombinant CYP2C9, luciferin-H conversion, luminescence; active compounds read high; factor 1 = untreated enzyme, 0 = blocked. activation factor at 5 µM. 96,000 compounds, 1.4% hits;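 active means activation factor of 2 or more for CYP2C9 at a 5 µM dose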;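 further: 0 = sulfaphenazole-blocked wells and 1 = vehicle-only wells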
CYP2C19 inhib – human CYP2C19 inhibition | P33261 | CYP2C19 Supersomes, luciferin-H EGE luminescence, 30 min | inhibition, % at 5 µM | 96,000 compounds, 21% hits;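 active means CYP2C19 inhibition above a set limit at 5 µM in the primary screen, cut at about 50% in these data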;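 further: plate controls were negative control wells for no effect and 2.5 mM tranylcypromine positive control for full effect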
Target sequence (P33261 whole entry, looked up): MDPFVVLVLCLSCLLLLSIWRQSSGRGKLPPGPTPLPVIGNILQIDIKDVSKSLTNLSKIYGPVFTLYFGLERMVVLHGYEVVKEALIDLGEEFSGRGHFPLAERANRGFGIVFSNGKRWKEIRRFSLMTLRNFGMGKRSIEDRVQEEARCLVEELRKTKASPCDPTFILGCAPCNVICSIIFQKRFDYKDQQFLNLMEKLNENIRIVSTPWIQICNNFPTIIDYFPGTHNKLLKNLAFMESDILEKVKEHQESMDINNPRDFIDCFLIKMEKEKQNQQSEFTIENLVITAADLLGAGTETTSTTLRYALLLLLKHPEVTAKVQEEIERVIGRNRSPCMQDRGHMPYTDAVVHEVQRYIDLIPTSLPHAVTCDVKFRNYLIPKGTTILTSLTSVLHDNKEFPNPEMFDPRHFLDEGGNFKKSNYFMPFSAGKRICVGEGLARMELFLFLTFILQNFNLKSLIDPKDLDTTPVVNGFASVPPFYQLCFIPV
CYP2C9 inhib – human CYP2C9 inhibition; 96,000 compounds, 20% hits; CYP2C9 Supersomes, luciferin-H conversion, luminescence; inhibition, % at 5 µM; P11712;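 active means blocking of liver enzyme CYP2C9 beyond about 50% at 5 µM, limit read from the data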
CYP2C19 act – cytochrome P450 2C19 (human) activation. 96,000 tested, under 10 active. activation factor at 5 µM. AID 1025. recombinant CYP2C19, luciferin-H EGE luminescence; active compounds read high; 0 = fully inhibited enzyme, 1 = untreated enzyme;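 active means activation factor of at least 2 at 5 µM in the primary screen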;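 further: 0 = wells with 2.5 mM tranylcypromine and 1 = vehicle-only wells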
Cav3 T inh – inhibitors of human Cav3.2 T-type calcium channel; O95180; B-score at 10 µM; 100,000 compounds, 4% hits; Cav3.2-expressing cells, Fluo-4 calcium fluorescence FDSS; active compounds read low;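 active means single-dose well whose peak fluorescence ratio is a statistical outlier from its plate by either plate-standardised score or position-corrected B-score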
PTK2B oligo ant – blocks oligomerization of human Pyk2 in cells | z-score (the deposit names both 25 µM and 10 µM) | AID 1347419 | Q293 cells, Pyk2 FERM NanoBiT luminescence; active compounds read low | Q14289 | 99,000 compounds, 0.83% hits;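 active means Z-score of -3 or lower, scaled per plate to the spread of control and sample wells; inactive means z-score above -3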;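 further: negative z-score means lost luminescence so less FERM oligomerization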
* marks the source's active call; other numbers are inactive results; x = no result given. The list is not random: actives were taken first. Their share in the collection is about 27%.

SMILES	CYP2C9 activ	CYP2C19 inhib	CYP2C9 inhib	CYP2C19 act	Cav3 T inh	PTK2B oligo ant
COc1ccc(OC)c(S(=O)(=O)Nc2ccc(Oc3ccccc3)cc2)c1	0.2	97.0*	81.6*	0	-3.3	-3.64*
Cn1cc(C(=O)N2CCN(C(=O)c3ccco3)CC2)c2c3ccccc3n(C)c2c1=O	0.9	-11.1	8.2	1.1	1.61	1.76
CCC(C)(C)n1nnnc1C(c1ccc2ncccc2c1)N1CCN2CCCC2C1 (stereo not drawn)	1	59.0*	3.0	0.4	0.517	0.5
CCOC(=O)N1CCN(CC(=O)Nc2c(C(=O)OC)[nH]c3cc(C)ccc23)CC1	0.9	2.3	5.9	1	1.17	1.19
C=CCSc1nnc(NC(=O)CSc2nc3ccccc3o2)s1	0.2	58.8*	82.3*	0.4	x	1.66
C=CCN1C(=O)C(O)(CC(=O)c2c(C)n[nH]c2C)c2cc(Br)ccc21 (stereo not drawn)	0.9	48.6	10.3	0.5	0.286	0.3
O=C(Nc1cccnc1)c1cccc(NC(=O)c2ccco2)c1	1.4	2.9	-42.0	1	0.27	-0.15
O=C(CN(Cc1ccco1)C(=O)CNS(=O)(=O)c1ccc(F)cc1)NCCc1ccccc1	0.4	65.4*	61.0*	0.3	-1.17	-0.37
CC(C)(C)OC(=O)N1CCC[C@H]1c1nnc(SCc2c(Cl)cccc2Cl)o1	0.2	71.2*	78.4*	0.3	-6.76*	-1.28
CS(=O)(=O)N(CCc1ccccc1)CC(=O)Nc1ccc(OCc2ccccc2)cc1	0.7	40.2	31.4	0.6	-4.2*	-0.01
CS(=O)(=O)N(CC(=O)Nc1cccc(F)c1)Cc1ccccc1	0.2	90.9*	81.6*	0.1	-0.234	-0.49
CC(C)CC(COCc1ccc(Cl)cc1)N1CCN(C(=O)c2ccc(Cl)cc2Cl)CCC1=O (stereo not drawn)	x	x	x	x	-2.37	x
Nc1nc(-c2ccc(Br)s2)c(Br)s1	0.9	-7.5	8.2	1.1	0.667	-0.41
CCOC(=O)c1cc2sccc2n1CC(=O)OC(C)C	0.1	96.6*	88.3*	0	-1.73	-0.82
CC(C(=O)N=c1sc2ccccc2n1C)N1C(=O)C2CC=CCC2C1=O (stereo not drawn)	0.4	80.0*	57.9*	0.2	1.4	-0.69
COC(=O)c1ccccc1NC(=O)C(C)NS(=O)(=O)c1ccc(OC)cc1 (stereo not drawn)	0.9	57.0*	13.0	0.4	0.874	0.27
O=C1N[C@@H](Cc2ccccc2)C(=O)N2[C@H]1C[C@]1(Br)c3ccccc3N(S(=O)(=O)c3ccc(F)cc3)[C@H]21	x	x	x	x	-2.5	x
Cc1cc(C=O)c(C)n1-c1ccc(N2CCCCC2)c([N+](=O)[O-])c1	x	x	x	x	-1.2	-0.25
Cn1c(SCc2ccccc2F)nc2cccnc21	0.8	63.4*	24.7	0.4	0.508	0.46
COc1cc2c(cc1NC(=O)c1cc(-c3ccncc3)nc3ccc(C)cc13)oc1ccccc12	0.1	61.0*	86.6*	0.4	-0.533	0.8
C=CCN(CC=C)C(=O)C1CC(=O)N(c2ccc(Br)cc2)C1 (stereo not drawn)	0.8	62.7*	24.3	0.4	0.433	-1.41
CCN1CCN(S(=O)(=O)c2ccc3[nH]c(=O)oc3c2)CC1	1.1	6.4	-7.7	0.9	1.68	x
Cc1ccc(N(C)C(=O)c2ccc3c(Cl)c4c(nc3c2)CCC4)cc1C	x	x	x	x	-5.53*	x
COCc1cc(C)nc(NCCc2ccccc2)c1C#N	1	51.5*	4.2	0.5	-0.332	-0.41
COc1cccc(N/C=C(\C#N)c2ccc(OCCCF)cc2)c1	0.6	14.5	42.4	0.9	0.181	0.36
SMILES	CYP2C9 activ	CYP2C19 inhib	CYP2C9 inhib	CYP2C19 act	Cav3 T inh	PTK2B oligo ant
COCCNCC(=O)C12CC3CC(CC(C3)C1)C2	1.1	24.8	-7.5	0.8	0.831	0.84
Cc1ccc(NC(=S)N2CCC(N(C)CC3CCCO3)CC2)c(C)c1 (stereo not drawn)	1.1	-6.7	-5.8	1.1	0.375	3.54
CCOC(=O)CSC1=C(C#N)C(c2ccccc2Cl)C(C(=O)OC)C(=O)N1 (stereo not drawn)	0.4	59.3*	64.6*	0.4	2.39	-0.08
CCOC(=O)CN(C(=O)c1ccccc1)c1ccccc1C	0.7	18.6	29.9	0.8	0.594	0.71
S=C1NCCc2ccc(Cl)cc2C1c1ccccc1 (stereo not drawn)	x	x	x	x	-2.7	-0.08
CCCNC(=O)c1c(N)n(-c2cc(OC)cc(OC)c2)c2nc3ccccc3nc12	0.3	30.7	70.4*	0.7	-6.5*	-0.93
O=C(c1ccc2c(=O)n(Cc3ccco3)c(=S)[nH]c2c1)N1CCN(Cc2ccccc2)CC1	0.3	57.1*	70.1*	0.4	-6.63*	0.46
